The sample as a whole holds a higher share of hits than the screen did.
Cycloheximide cs – affects cycloheximide protein synthesis inhibition readout, counter-screen; cell reporter, cycloheximide protein synthesis inhibition counterscreen; max response, %; hit rate 12% among 300,000; AID 2314; in the data active means max response mostly above about 13%, no sharp cut-off; inactive means mostly below about 14%; further: read at 38.3 µM for the half of the compounds with a filed dose
Shiga inhibitor – inhibitors of Shiga toxin in Vero cells | Vero cells, Shiga toxin protein synthesis inhibition reporter | inhibition, % at 38.7 µM | hit rate 9.2% among 290,000 | AID 2315; in the data active means inhibition mostly above about 28%, no sharp cut-off; inactive means mostly below about 43%
Giardia FBPA inh – inhibitors of Giardia lamblia fructose-1,6-bisphosphate aldolase; A8B2U2; purified Giardia FBPA; Potency, µM (doses to about 59.6 µM), usual class: inhibitors; hit rate 0.71% among 290,000; AID 2451; further: nearly all actives have a fitted effect of over 55% in size
Target sequence (A8B2U2 whole entry, looked up): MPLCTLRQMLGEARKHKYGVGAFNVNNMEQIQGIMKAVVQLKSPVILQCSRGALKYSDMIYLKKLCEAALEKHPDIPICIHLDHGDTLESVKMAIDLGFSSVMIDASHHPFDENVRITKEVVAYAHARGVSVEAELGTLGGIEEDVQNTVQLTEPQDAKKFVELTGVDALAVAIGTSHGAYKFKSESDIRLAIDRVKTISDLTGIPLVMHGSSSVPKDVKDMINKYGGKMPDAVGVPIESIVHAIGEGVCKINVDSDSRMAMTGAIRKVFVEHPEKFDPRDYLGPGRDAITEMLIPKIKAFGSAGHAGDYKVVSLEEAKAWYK
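Giardia FBPA (40 nM reagent) was preincubated 10 min at RT with compound (up to 57.5 uM final), then substrate plus GAPDH/TPI/NAD/arsenate coupling system with diaphorase/resazurin was added; resorufin fluorescence (525/598 nm) was read after 20 min.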
Tb PYK inh – inhibitors of Trypanosoma brucei pyruvate kinase; Q57TT1; AID 624173; TbPYK enzyme, Kinase-Glo Plus ATP luminescence, 45 min; hit rate 0.12% among 410,000; Potency, µM (titrated, usually from 76.8 µM), usual class: inhibitors; further: nearly all actives have a fitted effect of over 50% in size
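Quantitative HTS: titrated library compounds versus trypanosomal pyruvate kinase in TEA buffer (pH 7.2) containing KCl, MgCl2, BSA and Tween-20. Reactions were initiated with ADP, 130 uM final. Kinase-Glo Plus luminescence was read after 45 min at RT.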
LmPK inh – LmPK (Leishmania mexicana) enzyme inhibition. purified LmPK, Kinase-Glo ATP luminescence, 1 h. Potency, µM (titrated, usually from 57.5 µM), hits mostly inhibitors. hit rate 0.37% among 290,000. AID 1721
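In 50 mM imidazole pH 7.2 with 7 mM MgCl2, LmPK (0.1 nM) turned over PEP (0.5 mM) and ADP (0.1 mM) for 1 h at room temperature. Luciferase read-out of ATP.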
Sm TGR inh – blocks Schistosoma mansoni thioredoxin glutathione reductase; Q962Y6; purified TGR, DTNB reduction, TNB absorbance 405 nm; Potency, µM (top dose mostly 114 µM), most hits filed as inhibitors; hit rate 3% among 360,000; AID 485364; further: nearly all actives have a fitted effect of over 60% in size
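Kinetic colorimetric format: TGR-catalysed, NADPH-driven DTNB reduction monitored via TNB absorbance. Enzyme dispensed at 20 nM; compound exposure 15 min at room temperature before reaction start.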
Hits are given with their value; n = inactive; u = inconclusive; x = not tested or not shown; [ ] = remark or other dose. Unless noted, the call rests on the fitted dose curve; in most records, active means well fitted curve in the direction sought with a large enough effect; inconclusive means small, poorly fitted or top-dose-only effect, or another doubt; inactive means no such curve, though single readings can be large; an effect the other way counts as inactive or inconclusive.

SMILES	Cycloheximide cs	Shiga inhibitor	Giardia FBPA inh	Tb PYK inh	LmPK inh	Sm TGR inh
COc1ccc(/C=C/C(=O)c2ccc(OC)cc2OC)cc1	37	48	n	n	n	n
COc1ccccc1CNC(=O)CN1C(=O)COc2ccc(S(=O)(=O)N3CCCCC3)cc21	n	n	x	n	n	n
O=C(CN1C(=O)NC2(CCCCCC2)C1=O)NCCc1ccccc1	x	x	x	n	x	n
CCOC(=O)Cc1csc(N/N=C\c2cccc(Br)c2)n1	11	52	n	n	n	n
O=C(CN1C(=O)c2ccccc2C1=O)NCCc1c[nH]c2ccccc12	n	n	n	n	n	n
CC1CCC(NC(=O)c2ccc3c(c2)OCO3)CC1 (configuration not stated)	43	53	x	n	n	n
COc1ccccc1/C=C\C(=O)NCC(=O)N/N=C/c1cccc(OC)c1O	n	n	n	n	n	n
CCOc1ccc2nc(N3CCN(C(=O)c4ccc(S(=O)(=O)CC)cc4)CC3)sc2c1	x	x	x	n	x	n
Cc1ccc(C(=O)OCC(=O)NN2C(=O)NC3(CCC(C)CC3)C2=O)cc1 (configuration not stated)	x	x	x	n	x	n
Cc1cc(C)c2cc(CN(Cc3ccco3)C(=O)NCc3ccccc3)c(=O)[nH]c2c1	n	n	n	n	n	50.1µM
CC(C)Nc1cc(N2CCN(C3CCCCC3)CC2)c2noc3c2c1C(=O)c1ccccc1-3	x	x	x	n	x	n
CN(C(=O)c1ccc2c(=O)n3c(nc2c1)CCCCC3)c1cccc(Cl)c1	17.5	n	n	n	n	n
CC(C)CN(CC(C)C)S(=O)(=O)c1ccc(C(=O)Nc2sc3c(c2C(N)=O)CC(C)(C)NC3(C)C)cc1	x	x	x	n	x	n
CC(C)(C)C(=O)Nc1nc2c(s1)COc1ccccc1-2	19	46	n	n	n	n
CC(C)Sc1nc2sc3c(c2c2nnc(SCC(=O)NCc4ccco4)n12)CCCC3	n	n	n	n	n	u
Cc1cccc(Cl)c1OCCN1CCCC1	n	n	25.1µM	n	n	n
O=C(/C=C/c1ccccc1)Nc1ccc2c(c1)C(=O)NC2=O	19	n	n	n	n	n
NS(=O)(=O)c1ccc(NC(=S)Nc2ccc(C(=O)N3CCCCC3)cc2)cc1	n	n	n	n	n	44.7µM
O=C(NC12CC3CC(CC(C3)C1)C2)c1ccc(Br)o1	n	n	n	n	n	n
COc1ccc(-c2cc(-c3c(O)c(OC)c4occc4c3OC)[nH]n2)cc1OC	23	n	n	n	n	n
O=C1Nc2ccccc2/C1=N\N=C\C1=C(N2CCOCC2)C(=C\c2ccccc2)/CC1	n	n	n	x	u	44.7µM
c1csc(-c2cnc3ccccc3n2)c1	29	75	n	n	n	n[11.4 µM]
CC(=O)Nc1ccc(NC(=O)CSc2nncn2C)cc1	n	n	n	n	n	n
O=[N+]([O-])c1ccc(NNS(=O)(=O)c2cc(Cl)ccc2Cl)nc1	n	n	x	n	n	n
O=C(Cc1cccc([N+](=O)[O-])c1)Nc1ccccc1	x	x	x	n	x	x
SMILES	Cycloheximide cs	Shiga inhibitor	Giardia FBPA inh	Tb PYK inh	LmPK inh	Sm TGR inh
CC1CCCCN1CC(=O)c1c[nH]c2ccccc12 (configuration not stated)	n	n	n	n	n	n
CCOc1cccc(/C(O)=C2/C(=O)C(=O)N(Cc3ccco3)C2c2ccncc2)c1 (configuration not stated)	n	n	n	n	n	u
Cc1csc(NC(=O)C2CCCO2)n1 (configuration not stated)	n	n	n	n	n	n
COc1ccc(C)cc1NC(=O)c1ccc(=O)n(Cc2ccccc2)c1	x	x	x	n	x	n
CN1CCN(c2ccccc2NC(=O)c2ccc(OCc3ccccc3)cc2)CC1	n	n	n	n	n	n
O=c1oc(-c2ccc([N+](=O)[O-])cc2)nc2ccc(O)cc12	n	n	n	n	u	n
Cc1ccc(-c2cnc(C(O)c3ccc(Cl)cc3C)[nH]2)cc1 (configuration not stated)	x	x	x	n	x	x
COc1ccccc1N1CCN(C(=O)CCc2nnc3n(C)c(=O)c4sccc4n23)CC1	x	x	x	n	x	n
COc1cccc(-c2nc(CS(=O)CC(=O)NC(C)CCc3ccccc3)c(C)o2)c1 (configuration not stated)	n	n	x	n	n	10µM
CCN(CC)c1ccc(S(=O)(=O)N2CCCCC2)cc1NC(=O)C1CCC1	x	x	x	n	x	50µM
O=C(CCCN1C(=O)c2cccnc2Oc2ccc(Cl)cc21)N1CCCCC1	n	n	n	n	n	13µM
CCOc1cc2sc(N3CCC(C(=O)Nc4ccc(C)cc4)CC3)nc2cc1Br	55	149	x	n	x	n
O=C(NC1CCCCC1)Oc1cc2oc(=O)sc2cc1Br	n	n	n	u	n	3.2µM
N#Cc1ccc(/C=N/NC(=O)c2cc(-c3cccs3)nc3ccccc23)cc1	22.2	n	n	n	n	n
Cc1c(C(=O)NC(Cc2ccccc2)c2nc3ccccc3[nH]2)cccc1[N+](=O)[O-] (configuration not stated)	n	n	n	n	n	n
Cc1cnc(C(=O)NCC(c2ccccc2)c2ccccc2)cn1	n	n	n	n	n	n
COc1ccc(CNC(=O)c2cnn(-c3ccc(C)cc3)c2-n2cccc2)cc1OC	x	x	x	n	x	n
COCCNC(=O)C1(C)CCCN(C(=O)c2cc(C)on2)C1 (configuration not stated)	x	x	x	n	x	x
CC(C)(C)c1ccc(SCCc2cccnc2)cc1	44	110	n	n	n	n
Cc1cc(C(=O)CS(=O)(=O)c2ccccc2)cc(C)c1O	19	44	n	n	n	22µM
Cc1ccc(NC(=O)c2cc3nc(-c4ccccc4)cc(-c4ccccc4)n3n2)cc1	x	x	x	n	x	n
O=C(Nc1ccc(C(=O)N2CCN(c3ccncc3)CC2)cc1)c1ccc(Br)o1	x	x	x	n	x	x
Cc1oc2cc(Br)c(O)c(Br)c2c1-c1ccccc1	18	59	n	n	n	10µM
COc1ccccc1OC(=O)c1ccc2nsnc2c1	9.9	n	n	n	n	n
O=C(NCCc1ccc(F)cc1)c1cc(=O)c2ccccc2o1	24.9	n	n	n	n	n
SMILES	Cycloheximide cs	Shiga inhibitor	Giardia FBPA inh	Tb PYK inh	LmPK inh	Sm TGR inh
COc1ccc(C2=NNC(c3cccs3)=Nc3ccc(OC)cc32)cc1	30.9	70.4	n	n	n	n
O=C(c1cn(Cc2ccccc2)c2ccccc12)C1CC1	11.8	n	n	n	n	n
Cc1nnc(SCC(=O)N2N=C(c3ccc(Cl)cc3)CC2c2ccco2)[nH]c1=O (configuration not stated)	18	n	n	n	n	13µM
O=C(O)CCc1ccc(-c2ccc(Cl)cc2)n1Cc1ccco1	n	n	n	n	n	40µM
CC1(C)Cc2nc3sc(C(N)=O)c(N)c3cc2CO1	31	n	n	n	n	n
CCc1nc2ccc(C(=O)N3CCN(c4ccc([N+](=O)[O-])cc4)CC3)cc2nc1CC	n	n	x	n	n	n
Cc1ccc(Cc2nc3ccccc3nc2SCC(=O)N2CCN(c3ccccc3F)CC2)cc1	x	x	x	n	x	n
Fc1cccc(NC(=S)N2CCc3ccccc32)c1	n	n	x	n	n	n

Assay outcomes: PubChem BioAssay, National Center for Advancing Translational Sciences (NCATS)
